We go through 17 molecules from PubChem BioAssay (NCI).

Values joined by “and” are separate entries in the source; they are usually repeats but may differ in a detail not shown here. Equal entries are not always repeated. Compounds without any hit were thinned out: in the full panel of roughly 79,000, 15% have a hit. Active and inactive are the calls of the source. No stated cut-off is given here; in the data, active means growth inhibition above about 70%; inactive means the rest.

This assay can be described thus: NCI Yeast Anticancer Drug Screen. Data for the rad50 strain (AID 155).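 Further: 0% = growth of vehicle-only cultures of the same strain.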 Particulars: S. cerevisiae rad50 strain growth inhibition; at 50.0 µM; active compounds read high. In a few lines:
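Compounds were tested on a yeast strain with an engineered DNA damage repair alteration; the reported value is growth inhibition normalised to vehicle treatment.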
Consider `CCC[As](=O)(O)CC(C)C`, for which the growth inhibition is 3.2% (inactive).
The figure for `CCCOC(=O)c1cncn1C(C)c1ccccc1` (configuration not stated) is 4.4% (inactive); for `C/C=C/CC1(C(C)C)C(=O)NC(=O)NC1=O` it is 8.6% (inactive) and 18.7% (inactive).
The result for `NC(N)=NCCCCCCCCCCN=C(N)N` reads 0.45% (inactive); that for `O=C(Nc1ccc(S(=O)(=O)Nc2ccc(N=Nc3ccc(N=Nc4ccccc4)cc3)cc2)cc1)C(N1CC1)(N1CC1)N1CC1`, 30.4% (inactive).
The result for `CC1(C)C=C(NC(=O)N2CC2)C(C)(C)N1O` reads 12.7% (inactive); that for `CC1=CC(=O)NP(=O)(Oc2ccc(C)cc2)N1` (configuration not stated), -7.7% (inactive).
In the case of `CCCN(CCC)C(=O)CCl`, the growth inhibition was -4.55% (inactive).
The figure for `O=[P+](O)c1ccccc1` is -5% (inactive) and -7.35% (inactive).
With `CN(C)CCNC(=O)c1ccc([N+](=O)[O-])c(C(C)(C)C(=O)Nc2ccc(N(CCCl)CCCl)cc2)c1`, the growth inhibition was -1% (inactive).
The result for `CCCC(C)COC(=O)Cc1ccccc1` (configuration not stated) reads 18.3% (inactive).
As to `CCCCOC1OCN(C2CCCCC2)CC1(C)C` (configuration not stated), the growth inhibition is 13.5% (inactive).
The figure for `CN(C)P1P(N(C)C)P(N(C)C)P1N(C)C` (configuration not stated) is -25.4% (inactive); for `C[CH2][Sn]([CH2]C)([CH2]C(=O)OC)[CH2]C(=O)OC` it is 3.15% (inactive).
For `CCCP(=S)(CCC)P(=S)(CCC)CCC`, the growth inhibition is 5.4% (inactive).
The result for `CCC[N+](CCC)(CCC)CCC.[Ni+2].[SH2+]C([SH2+])=Nc1ccccc1.[SH2+]C([SH2+])=Nc1ccccc1` reads 24.1% (inactive); that for `CC(C)c1ccc(-n2c(=S)[nH]c3ccccc3c2=O)cc1`, -16.3% (inactive).
